Experimental findings from PubChem BioAssay AID2501 (Southern Research Specialized Biocontainment Screening …, 2010) are described below.

Out of some 2,200 compounds screened, about 1,200 (55%) were called active. So high a share suggests a set chosen from earlier hits. The list shows a part of the results. Values without a mark were called inactive. No cut-off is given here; in the data, nearly all actives have IC50 up to about 92 µM.

This assay can be described thus: counter assay for TAg ATPase ADP read-out – biochemical, ADP-Hunter, fluorescence, counter-screen (AID 2501).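 For inhibition: 0% = enzyme with vehicle and 100% = reference inhibitor wells; higher means more inhibition.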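 Note: purified T antigen ATPase.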 To be noted: series mostly up to 100 µM. (In general: A counterscreen serves to expose hits that act by an unwanted route or on another target.)
The term IC50 denotes the concentration at which inhibition is half-maximal. For `COC1=C/C(=C/c2c(N)n3nc(CC(=O)N4CCCCC4)sc3nc2=O)C=CC1=O`, the IC50 was 7.89 µM (active).
Consider `CCCCCCNC(=O)N[C@H](C(=O)NCCC[C@H]1CN2C(=NC[C@H]2C)N1CCC(c1ccccc1)c1ccccc1)C(C)O` (some centres not stated), for which the IC50 entry is “inactive”.
On to `CCOc1cc(/C=N\NC(=O)Cn2nnc3ccccc32)ccc1O`, for which the IC50 is 5.43 µM (active).
Turning to `CCn1c(SCC(=O)N/N=C/c2ccc(O)c(OC)c2)nc2ccccc21`, the IC50 was 6.63 µM (active).
On the same count and under the same terms, in the case of `COc1cccc2c1NC(C(=O)O)C1CC=CC21` (configuration not stated) it was “inactive”; in that of `Oc1cc(O)c2c(c1)O[C@H](c1ccc(O)c(O)c1)[C@@H](O)C2`, 11.9 µM (active).
As to `Cc1ccnc(-n2sc3ccccc3c2=O)n1`, the 50% inhibitory concentration (IC50) is 9.06 µM (active).
On the same count and under the same terms, to `CSc1ncc(CN2CCCC(C(=O)Nc3ccc(-c4ccco4)cc3)C2)cn1` (configuration not stated) belongs “inactive”; to `CCOC(=O)Cn1cc(C#N)c(=O)[nH]c1=O`, “inactive”; to `Cc1cc(C)c2nc(-c3ccco3)cc(C(=O)O)c2c1`, “inactive”.
Regarding `CN(C)S(=O)(=O)c1cccc(-n2sc3ccccc3c2=O)c1`, the IC50 is 8.98 µM (active).
On to `N#CC1(NC(=O)COC(=O)c2cc(O)c3ccccc3c2O)CCCCC1`, for which the IC50 result was “inactive”.
Take `O=C(Nc1nc(-c2ccco2)c(-c2ccco2)s1)c1ccco1`: the IC50 entry was “inactive”.
On the same count and under the same terms, to `COc1cc(/C=N/N=C(\N)c2nonc2N)ccc1O` belongs 4.89 µM (active).
As for `O=C(O)C1=CC(=C(c2ccc(O)c(C(=O)O)c2)c2ccc(O)c(C(=O)O)c2)C=CC1=O`, the IC50 result is “inactive”.
Same read-out and setting: to `O=C1CCCC2=C1Sc1ccccc1N2` belongs 7.55 µM (active).
With `COc1ccccc1CN1CC(C(=O)NCc2ncccc2C)CCC1=O` (configuration not stated), the IC50 entry is “inactive”.
`COc1cc(/C=N/NC(=O)Cn2nnc3ccccc32)ccc1O`: the IC50 was 2.86 µM (active).
Consider `Cc1coc2c1C(=O)C(=O)c1c-2ccc2c(C)cccc12`, for which the IC50 entry is “inactive”.
As to `C#CCOCCOCCOCCNc1nc(N2CCN(C(=O)CCCCCCCCCCNC(=O)[C@H]([C@@H](C)CC)n3cc(CCCCCN)nn3)CC2)nc(N2CCN(C(=O)CCCCCCCCCCNC(=O)[C@@H]([C@H](C)CC)n3cc(CCCCCN)nn3)CC2)n1`, the IC50 result is “inactive”.
Turning to `Oc1ccc(/C=N/N2CCN(c3ccccn3)CC2)cc1`, the concentration for half-maximal inhibition (IC50) is 10.4 µM (active).
Consider `CCOC(=O)c1c(N)ssc1=S`, for which the inhibition was 20.8% [at 12.5 µM].
With `Oc1ccc(-c2csc(Nc3cccc4ccccc34)n2)cc1O`, the 50% inhibitory concentration (IC50) was 23.6 µM (active).
On the same count and under the same terms, in the case of `COC(=O)Nc1ccc(S(=O)(=O)N2CCCC(C(=O)N3CCOCC3)C2)cc1` (configuration not stated) it was “inactive”; in that of `Cc1cc(C)c2c(CCl)cc(=O)oc2c1`, “inactive”.
In the case of `CC1=C(C#N)c2nc(N)c(C#N)c(C)c2/C1=C\c1ccc(-c2ccccc2C(=O)O)o1`, the IC50 result is “inactive”.
With `CC(=O)c1ccc2c(c1)C1C=CCC1C(C(=O)O)N2` (configuration not stated), the IC50 result was “inactive”.
On to `Cc1sc2nc(CSCC(=O)N(C)CC(=O)Nc3ccc(F)cc3)[nH]c(=O)c2c1C`, for which the IC50 entry was “inactive”.
For `N#Cc1nc(Cc2cccc3ccccc23)oc1NCCN1CCOCC1`, the IC50 entry was “inactive”.
Take `O=[N+]([O-])c1c(Nc2cccc(O)c2)cc(Cl)c2nonc12`: the IC50 result is “inactive”.
On the same count and under the same terms, to `CC(C)C1Cc2c(sc3c2c(=O)n(-c2ccccc2)c2n[nH]c(=S)n32)CO1` (configuration not stated) belongs 21.9 µM (active).
In the case of `COc1cc(-c2cc(=O)c3ccccc3o2)ccc1O`, the concentration for half-maximal inhibition (IC50) was 3.14 µM (active).
Same read-out and setting: to `C=CCc1cccc2cc(C(=O)Nc3ccc(S(=O)(=O)Nc4nnc(CC)s4)cc3)c(=O)oc12` belongs “inactive”; to `O=C1c2ccccc2NC2(CCCCC2)N1c1ccc(O)cc1`, 5.01 µM (active).
Regarding `C=CCNC(=S)Nc1ccc(N(C)C)cc1`, the IC50 was 1.99 µM (active).
Turning to `Cc1cc(SCC(=O)c2ccccc2)nc(C)n1`, the IC50 result was “inactive”.
For `CC1(c2ccccc2)NC(=O)N(CC(=O)Nc2ccc(S(=O)(=O)Nc3ncccn3)cc2)C1=O` (configuration not stated), the IC50 result is “inactive”.
Still for that read-out and setting: in the case of `COc1ccc(NC2SC(=O)N(C)C2=O)cc1` (configuration not stated) it was 91 µM (active).
For the molecule `Oc1ccc(/C=N/Nc2ccc(Cl)nn2)cc1O`, the concentration for half-maximal inhibition (IC50) is 8.65 µM (active).
In the case of `C=CCn1c(CNc2ccccc2)nnc1SCC(=O)N/N=C/c1ccc(O)cc1O`, the 50% inhibitory concentration (IC50) was 4.22 µM (active).
On to `N#CC1=C(S)N(c2ccccc2)C(c2ccc(-c3ccc(Cl)c(Cl)c3)o2)NC1=O` (configuration not stated), for which the IC50 entry was “inactive”.
Regarding `COc1cc(C=O)c(Cl)cc1OCC(N)=O`, the IC50 entry is “inactive”. For `CCN(CC)c1ccc(/C=C2\C(=O)N(c3nnc(C)c(=O)[nH]3)N=C2C)cc1`, the IC50 entry is “inactive”.
For `C/C(Cl)=C\Cn1c(N2CCCC2)nc2c1c(=O)[nH]c(=O)n2C`, the IC50 entry is “inactive”.
With `Cc1c(-c2ccccc2)oc2c(C(=O)OCC(=O)Nc3ccc(C(N)=O)cc3)cccc2c1=O`, the IC50 entry is “inactive”.
Still for that read-out and setting: in the case of `O=C(Cn1sc2ccccc2c1=O)NC12CC3CC(CC(C3)C1)C2` it was “inactive”.
What is called inhibition is the share of the control response that was lost under treatment.
For the molecule `COc1cc(C2C(C#N)=C(N)Oc3n[nH]c(-c4cccnc4)c32)cc(Br)c1O` (configuration not stated), the IC50 is 16.7 µM (active).
In the case of `COc1cc(/C=N\NC(=O)c2ccc(Cn3nc([N+](=O)[O-])c(Cl)c3C)o2)ccc1O`, the IC50 is 6.71 µM (active).
For the molecule `O=C1NC(C(=O)O)=CC(c2ccc([N+](=O)[O-])cc2)N1` (configuration not stated), the IC50 result was “inactive”.
For `O=C(O)CCCn1cc(NC(=O)COc2ccccc2[N+](=O)[O-])cn1`, the IC50 entry is “inactive”.
As to `CN(C)Cc1cc(O)c(CN(C)C)cc1O`, the IC50 result was “inactive”.
Turning to `CC[C@H](C)/C=C/C1=CC2=C(Cl)C(=O)[C@@]3(C)OC(=O)C(C(=O)[C@H](C)[C@@H](C)O)=C3C2=CO1`, the IC50 result was “inactive”.
Consider `COc1cc(/C=N\Nc2cc(=O)n(C)c(=O)n2C)ccc1O`, for which the IC50 was 4.97 µM (active).
As for `COc1ccc(C2=CC3=C(Br)C(=O)C(C)(OC(=O)c4ccc(Cl)nc4)C(=O)C3=CO2)cc1` (configuration not stated), the IC50 result is “inactive”.
Regarding `CC1C/C(=C/c2ccco2)C(=O)/C(=C/c2ccco2)C1` (configuration not stated), the IC50 entry is “inactive”.
The same measure, in the same setting: in the case of `CCCCn1c(=O)c2ccccc2n2c(=S)[nH]nc12` it was 11.3 µM (active).
On to `COc1ccc(-c2nc(O)c3cnccn23)cc1`, for which the half-maximal inhibitory concentration (IC50) was 6.67 µM (active).
For the molecule `COc1ccc(N2CCC(CNC(=O)Nc3cccc(OC)c3)C2)cc1` (configuration not stated), the IC50 is 3.36 µM (active).
Same read-out and setting: to `Oc1ccc(-c2nc(-c3ccc(F)cc3)c(-c3ccncc3)[nH]2)cc1` belongs 8.21 µM (active).
Same read-out and setting: to `COc1cccc2sc(Nc3nnc(-c4cccs4)o3)nc12` belongs “inactive”.
For the molecule `COc1ccccc1NC(=O)COc1ccc(/C=N/n2cnnc2)cc1OC`, the IC50 result was “inactive”.
Consider `O=C1C=CC(=O)N1c1ccc(O)cc1`, for which the IC50 result is “inactive”.
Consider `CCN(CC)c1ccc(NC(=O)COC(=O)c2cccs2)cc1`, for which the IC50 is 7.51 µM (active).
As to `Cc1ccc(-n2ncc3c(N4CCN(c5ccc(F)cc5)CC4)ncnc32)c(C)c1`, the IC50 entry is “inactive”.
`Cc1ccc(NC(=O)CN2C(=O)N/C(=C/c3cccn3-c3ccc(C(=O)O)cc3)C2=O)cc1`: the IC50 result is “inactive”.
On the same count and under the same terms, in the case of `Cc1nc2cc(-c3ccsc3-n3c(C)ccc3C)[nH]n2c(=O)c1Cl` it was “inactive”; in that of `COc1ccc(NCC(O)Cn2cnc3c2c(=O)n(C)c(=O)n3C)cc1` (configuration not stated), 6.13 µM (active).
Still for that read-out and setting: in the case of `CN(C)c1ccc(N/C=C/C(=O)C(F)(F)F)cc1` it was 8.86 µM (active); in that of `CCOc1cc(/C=N/NC(=O)Nc2ccccc2)ccc1O`, 9.13 µM (active).
Take `O=C(NC(=O)c1cnccc1C(F)(F)F)Nc1ccccc1`: the IC50 result was “inactive”.
On to `CC(C)S(=O)(=O)C1=NSC2=NC(=O)/C(=C\c3ccc(-c4ccccc4)o3)C(=N)N21`, for which the IC50 entry was “inactive”.
Turning to `CCOc1ccc(CCNC(=O)c2cc(-c3ccccc3)c(N3CCOCC3)s2)cc1OCC`, the IC50 entry was “inactive”.
`COC1=C/C(=C/c2c(N)n3nc(-c4ccc(C)cc4)sc3nc2=O)C=CC1=O`: the IC50 is 10.8 µM (active).
In the case of `CC(Nc1ccc(N2CCOCC2)cc1)C(=O)N1c2ccccc2CC1C` (configuration not stated), the IC50 was 8.86 µM (active).
For the molecule `N=C1/C(=C/c2ccc(Br)o2)C(=O)N=C2SC(CC(=O)N3CCCC3)=NN12`, the IC50 entry is “inactive”.
`CC(C)(C)OC(=O)N/N=C/c1ccc(N2CCOCC2)s1`: the IC50 was 8.25 µM (active).
Consider `CCC(C)(C)n1nnnc1C(c1ccc2ncccc2c1)N1CCN(c2ccc(O)cc2)CC1` (configuration not stated), for which the half-inhibitory concentration (IC50) was 5.17 µM (active).
For `COc1cc(/C=N/NC(=O)c2ccoc2C)cc(OC)c1O`, the IC50 was 18.5 µM (active).
In the case of `COc1cccc(NC(=S)Nc2ccc(O)cc2)c1`, the half-maximal inhibitory concentration (IC50) is 1.13 µM (active).
Turning to `COc1cc(/C(C)=N/NC(=O)Cc2c(C)[nH][nH]c2=O)ccc1O`, the IC50 was 3.72 µM (active).
Consider `Cc1ccc(C)n1Cc1ccc(C(=O)O)cc1`, for which the IC50 result is “inactive”.
On the same count and under the same terms, to `CCNC(=O)COC(=O)/C=C/c1cccc(F)c1` belongs “inactive”; to `ClCC1=Nc2cccc3cccc(c23)N1`, 4.21 µM (active).
Turning to `Cc1cc2cc3c(N)[nH]nc3nc2cc1C`, the IC50 is 6.68 µM (active).
Same read-out and setting: in the case of `CN(C)c1ccc(N/C=C/C(=O)c2ccccc2)cc1` it was 3.25 µM (active).
On the same count and under the same terms, to `O=C(O)CN1C(=O)/C(=C\C(Br)=C\c2ccccc2)SC1=S` belongs “inactive”; to `CCN(CC)C(=S)SSC(=S)N(CC)CC`, “inactive”; to `O=C(Cn1c(=O)n(Cc2ccco2)c(=O)c2c3c(sc21)CCCCC3)Nc1ccccc1`, “inactive”.
With `Oc1ccc2ccccc2c1C=Nc1ccc(N2CCOCC2)cc1`, the IC50 was 2.74 µM (active).
On the same count and under the same terms, to `COc1cc(/C=N/NC(=O)C(=O)NCc2ccco2)ccc1O` belongs 5.14 µM (active); to `O=C(NC(=S)N1CCN(c2ccc(O)cc2)CC1)c1cccs1`, 5.56 µM (active).
On to `O=[N+]([O-])c1c(NCCO)cc(Sc2nc3ccccc3s2)c2nonc12`, for which the IC50 result was “inactive”.
Consider `O=C(c1ccco1)N1CCN(C(=S)Nc2ccc(F)c(Cl)c2)CC1`, for which the half-maximal inhibitory concentration (IC50) was 39.5 µM (active).
Same read-out and setting: to `Cc1ccc(NC(=O)CSc2nc3ccccc3c(=O)n2CCCC(=O)NCCCN2CCOCC2)cc1C` belongs “inactive”.
On to `C[N+]1(CCCCSc2ccc(O)cc2)CCCCC1`, for which the IC50 was 4.59 µM (active).
For the molecule `CCOC(=O)c1c(NC(=O)/C=C/C(=O)O)sc(C)c1-c1ccc(Cl)cc1`, the IC50 entry was “inactive”.
For the molecule `N/C(=N\N=C\c1ccc(O)c(O)c1)c1nonc1N`, the concentration for half-maximal inhibition (IC50) is 14 µM (active).
As to `OCCNc1nc(Nc2ccc(O)cc2)nc2ccccc12`, the half-inhibitory concentration (IC50) was 2.57 µM (active).
Turning to `Cc1cc2c(N)cccc2nn1`, the IC50 result is “inactive”.
Regarding `COC(=O)NNC(=O)c1ccccc1C`, the IC50 entry is “inactive”.
As for `CCOc1cc(/C=N\NC(=O)CC(=O)NCCc2ccccc2)ccc1O`, the half-inhibitory concentration (IC50) was 4.71 µM (active).
In the case of `COc1ccc(S(=O)(=O)Nc2ccc(O)c3ccccc23)cc1`, the IC50 entry is “inactive”.
